A549 tox: Nrf2 qHTS screen for inhibitors: counterscreen for cytotoxicity; A549 ARE-Fluc cells, CellTiter-Fluor viability, 18-24 h; Potency, µM (top dose mostly 46 µM), actives largely listed as inhibitors; actives 0.16% (n = 390,000); AID 504648, 2011
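A549 ARE_Fluc cells in 5% FBS OPTI-MEM were exposed to compounds in concentration-response for 18-24 h at 37 deg C. Viability was read by CellTiter-Fluor fluorescence (Ex 405/Em 525) after 30 min, before the luciferase read.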
Nrf2 ARE act: qHTS of Nrf2 Activators; AREc32 ARE-luciferase reporter (MCF7-derived line), luminescence, 24 h; Potency, µM (highest dose often 46.1 µM), most hits filed as activators; actives 0.31% (n = 410,000); AID 624171, 2012; further: nearly all actives have a fitted effect of over 65% in size
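AREc32 cells carrying an ARE-driven firefly luciferase reporter were seeded at 1000 cells/well in OPTI-MEM with 5% FBS, then exposed to compound for 24 hr at 37 deg C. Luminescence was read with Steady-Glo after 30 min at RT.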
ELG1 repair inh: qHTS screen for small molecules that inhibit ELG1-dependent DNA repair in human embryonic kidney (HEK293T) cells expressing luciferase-tagged ELG1; HEK293T ELG1-luciferase reporter, luminescence, 16 h; DNA damage induced by 5-fluorouridine; Potency, µM (titrated, usually from 46.1 µM), hits mostly inhibitors; actives 2.3% (n = 330,000); AID 504467, 2011; further: nearly all actives have a fitted effect of over 55% in size
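Quantitative HTS, concentration-response format. 2,000 cells/well co-treated with 5-fluorouridine and compound, 16 hr in 5% CO2 at 37 °C; ONE-Glo luminescence read after 30 min.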
Nrf2 block: Nrf2 qHTS screen for inhibitors | A549 ARE-Fluc reporter, luciferase luminescence, 18-24 h | Potency, µM (doses to about 46 µM), actives largely listed as inhibitors | actives 2.1% (n = 360,000) | AID 504444, 2011; further: nearly all actives have a fitted effect of over 60% in size
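Quantitative HTS in A549 cells stably bearing an antioxidant response element-firefly luciferase construct. Inhibition of Nrf2-driven transcription was scored by luminescence after 18-24 h of compound exposure at 37 °C.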
Of the large screens only hits and unclear results are named; the others gave an inactive call. Only some compounds are listed: those with a hit (about 3.7% of all), similar ones and a draw of the others. The call rests on the fitted dose curve; in most records, active means well fitted curve in the direction sought with a large enough effect; inconclusive means small, poorly fitted or top-dose-only effect, or another doubt; inactive means no such curve, though single readings can be large; an effect the other way counts as inactive or inconclusive.

Cc1nnc(N2CCCC(C(=O)NCc3ccccc3)C2)c2nn(-c3ccccc3)c(C)c12 (stereo not drawn)	none (no result: ELG1 repair inh)
O=C(Nc1cc(Cl)ccc1-n1cncn1)c1cc(S(=O)(=O)N2CCOCC2)ccc1F	none
O=C(CCCN1C(=O)c2cccc3cccc(c23)C1=O)N1CCN(c2ccc(F)cc2)CC1	ELG1 repair inh inconclusive, Nrf2 block inconclusive
COc1ccc(C(=O)Oc2cccc(/C=N/NC(N)=S)c2)cc1	Nrf2 block inconclusive
Cc1cc(NC(=O)c2c(F)cccc2Cl)n(-c2nc3ccccc3[nH]2)n1	ELG1 repair inh 20.6µM, Nrf2 block 14.6µM
CC1CN(S(=O)(=O)c2ccc(NC(=O)c3cc(-c4ccccc4O)n[nH]3)cc2)CC(C)O1 (stereo not drawn)	A549 tox inconclusive, ELG1 repair inh 20µM, Nrf2 block inconclusive
Cc1cc(Nc2ccc(Cl)cc2)nc(NCc2ccccc2)n1	A549 tox inconclusive, Nrf2 block 16µM
Cc1ccc(S(=O)(=O)CC(=O)N2CCN(c3ccc([N+](=O)[O-])cc3)CC2)cc1	ELG1 repair inh 10.3µM, Nrf2 block inconclusive
O=[N+]([O-])c1ccc(Cl)c(C[n+]2cccc3ccccc32)c1	Nrf2 block 11.6µM
Cc1ccc(N=C(N)N=C(N)N)cc1	none
COCCNC(=O)c1ccc(C2SCC(=O)N2CCc2ccccc2)cc1 (stereo not drawn)	none
COc1c(C)cccc1C(=O)Nc1ccc(N2CCN(C(=O)c3ccccc3C)CC2)cc1	ELG1 repair inh 10.3µM, Nrf2 block 20.6µM
Cn1c(N)c(C(=O)CSc2nnc(Cc3cccs3)n2C2CC2)c(=O)n(C)c1=O	none
O=C(CSc1nc(-c2ccccc2)c(-c2ccccc2)o1)NC1CCS(=O)(=O)C1 (stereo not drawn)	ELG1 repair inh 23µM, Nrf2 block inconclusive
O=c1oc2ccccc2cc1-c1nc(-c2cccs2)no1	Nrf2 ARE act 12.6µM (no result: ELG1 repair inh, Nrf2 block)
Cc1ccc(S(=O)(=O)CC(=O)N2CCN(c3cccc(C(F)(F)F)c3)CC2)cc1	Nrf2 block 23.1µM
CCN(Cc1ccc2c(c1)OCO2)C(=O)CSc1nc(C)nc2sc(C)c(C)c12	ELG1 repair inh 18µM
COc1ccc(-c2cc(C(=O)NC3=NCCS3)c3ccccc3n2)cc1OC	ELG1 repair inh 16.4µM, Nrf2 block inconclusive
CC1CCN(C(=O)CSc2c3c(nc4ccc(Cl)cc24)CCCC3)CC1	Nrf2 ARE act inconclusive (no result: ELG1 repair inh)
CCOc1cc(/C=N/NC(=O)c2ccc(O)cc2)ccc1Oc1nc(Cl)ncc1F	ELG1 repair inh inconclusive
COc1ccc(-c2cc(C)no2)cc1S(=O)(=O)N1CCN(c2ccccn2)CC1	ELG1 repair inh inconclusive, Nrf2 block 18.4µM
O=C(c1ccco1)N1CCC(c2nc3c(nnn3Cc3c(Cl)cccc3Cl)c(=O)[nH]2)CC1	ELG1 repair inh inconclusive
COc1ccc(-c2c(C#CC(C)(C)O)c3ccccc3n2C)cc1	none
Cc1cc(Cl)ccc1NC(=S)NCCCO	none
CC(C)(C)c1ccc(Cn2nnc3c(=O)[nH]c(C4CCN(C(=O)c5ccco5)CC4)nc32)cc1	A549 tox inconclusive, ELG1 repair inh 10µM, Nrf2 block 26µM
CCc1nc(NCc2ccccn2)c2oc3ccccc3c2n1	ELG1 repair inh 18µM, Nrf2 block 9.2µM
Cc1cccc(N2CCN(C(=O)c3ccccc3SCC(=O)N3CCCC3)CC2)c1C	A549 tox inconclusive, ELG1 repair inh inconclusive, Nrf2 block 23µM
COc1ccc(C)cc1NS(=O)(=O)c1cc(Br)cc2c1N(C(C)=O)C(C)C2 (stereo not drawn)	none (no result: ELG1 repair inh)
O=S(=O)(c1ccc(NC(=S)N/N=C/c2c3ccccc3cc3ccccc23)cc1)N1CCOCC1	ELG1 repair inh inconclusive, Nrf2 block 9.2µM
COc1ccc(NC(=O)C(=O)Nc2ccc3nc4n(c(=O)c3c2)CCCCC4)c(OC)c1	none (no result: ELG1 repair inh)
Cn1c(=O)n(CCc2ccccc2)c(=O)c2c1nc1n2CCCN1CCc1ccccc1	A549 tox inconclusive, ELG1 repair inh 23µM (no result: Nrf2 block)
O=C(NCc1ccccc1)c1onc(CSc2ccccc2)c1C(=O)NCC1CC1	ELG1 repair inh 23.1µM, Nrf2 block inconclusive
CCN(CC)CCNC(=O)CSc1nc2nc(C)c(Cc3ccccc3)c(C)n2n1	none (no result: ELG1 repair inh)
Cc1cccc2cc(CN(CCCO)C(=O)Nc3ccc(Cl)cc3)c(=O)[nH]c12	ELG1 repair inh 21µM, Nrf2 block inconclusive
CC(=O)NC(C)(c1ccccc1)c1nc(-c2ccc(S(C)(=O)=O)cc2)cs1 (stereo not drawn)	none (no result: A549 tox, ELG1 repair inh, Nrf2 block)
O=C(Nc1ccc(OC(F)(F)F)cc1)C1CCCN(S(=O)(=O)c2cccc3nonc23)C1 (stereo not drawn)	none (no result: ELG1 repair inh)
Cc1cc2oc(=O)cc(-c3ccccc3)c2c(C)c1-c1ccc(O)cc1	Nrf2 block 16.4µM
Cn1c(CCC(=O)Nc2cc(S(C)(=O)=O)ccc2Cl)nc2cc(S(=O)(=O)N3CCOCC3)ccc21	ELG1 repair inh inconclusive
O=C(NCc1cccnc1)/C(=C\c1ccc(-c2ccc(Cl)c(Cl)c2)o1)S(=O)(=O)c1ccccc1	A549 tox inconclusive, Nrf2 ARE act inconclusive, ELG1 repair inh 7.31µM, Nrf2 block 18.4µM
Fc1ccccc1N1CCN(c2ncnc3c2nc2n3CCCC2)CC1	Nrf2 block 21µM (no result: ELG1 repair inh)
COc1ccc(/C=N/NC(=O)c2cc(-c3ccc4c(c3)OCO4)n[nH]2)cc1OC	ELG1 repair inh 15µM
COc1ccc(OC)c(Nc2nc3ccc(C)cc3n3cnnc23)c1	ELG1 repair inh 8.2µM, Nrf2 block inconclusive
CN(C)CCCn1c2c(c(SCC(=O)Nc3cccc4ccccc34)nc1=O)CCCC2	none
COc1ccc(/C=N\NC(=O)c2ccc(-c3ccccc3)cc2)c(OC)c1OC	none
Cc1ccc(Sc2c(C(=O)NCc3ccccc3C)[nH]c3ccccc23)cc1	none (no result: ELG1 repair inh)
O=C(C[C@H]1C/C=C\CC[C@H](Cc2ccc(F)cc2)C(=O)OC[C@H]2CCCN2C1=O)N[C@H](CO)Cc1ccccc1	ELG1 repair inh 23µM
O=C(CCCN1C(=O)/C(=C/c2ccccc2OC(F)F)SC1=S)Nc1cccnc1	A549 tox inconclusive, Nrf2 ARE act inconclusive, ELG1 repair inh 21µM
C=C(c1ccccc1Cl)[n+]1ccccc1	A549 tox inconclusive, Nrf2 block 7.31µM
FC(F)(F)c1cc(-c2cccs2)nc(-n2cc(Br)cn2)n1	Nrf2 ARE act 3.2µM
Cc1cc(NC(=O)CSc2nc(C(C)C)nc3ccccc23)no1	ELG1 repair inh 14.6µM
CCC1=NN2C(=N)/C(=C\c3cccn3-c3ccc(Cl)cc3)C(=O)N=C2S1	ELG1 repair inh inconclusive
O=C(c1ccc(S(=O)(=O)N2CCCC2)cc1)N1CCCCCC1	none
OCCNc1nc2nonc2nc1NCCO	none
Cc1ccc(-c2ccc(C3C(C#N)=C(N)Oc4n[nH]c(C)c43)o2)cc1 (stereo not drawn)	Nrf2 ARE act inconclusive, ELG1 repair inh inconclusive (no result: A549 tox)
Cc1ccc(O)c(C(=O)c2cnn(C(=O)COc3ccc(Cl)cc3)c2)c1	ELG1 repair inh 16µM
CC(C)(C)c1ccc(/C=N/NC(=O)Cc2c[nH]c3ccccc23)cc1	A549 tox inconclusive, Nrf2 block 26µM
